# Bioassay records (PubChem BioAssay)
# An excerpt weighted towards active compounds, which were near 1.9% of everything screened.
# eIF4H FP inh = inhibitors of RNA binding by human eIF4H | 290,000 tested, 0.94% active | Q15056 | eIF4H fluorescence polarization binding assay | inhibition, % at 35 µM;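 also: calls also rest on retests at 20 µM and on dose response follow-up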
# PABP1 MLLE inh = blocks PAM2 peptide binding to the PABP1 MLLE domain. P11940. GST-MLLE / FITC-PAM2 fluorescence polarization. inhibition, % at 20 µM. 360,000 tested, 0.36% active; in the data active = inhibition above about 35%, passing the limit was not always enough;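 also: plate controls were DMSO wells with GST-MLLE for no effect and wells lacking GST-MLLE protein for full effect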
# PERK inhibitor = inhibitors of human PERK kinase. CHO PERK-DD fusion, SEAP luminescence translation reporter. inhibition, % at 5.6 µM. 220,000 tested, 0.17% active. AID 1416;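 active = inhibition above the mean inhibition of all tested compounds plus 3 SD, set separately per screening campaign, cut at about 2.9% in these data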;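 also: PERK kinase domain activated by AP20187 dimerizer at 100 nM; 0% = DMSO with dimerizer and 100% = rapamycin at 8.4 µM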
# PABP polyA inh = PABP-poly(A) binding inhibition; P11940; PABP-poly(A) RNA binding, fluorescence polarization; inhibition, % at 35 µM; 290,000 tested, 1% active;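 also: calls also rest on retests at 20 µM and on dose response follow-up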
# GRK2 inh = human GRK2 inhibition via aptamer displacement. bead flow cytometry, FAM-aptamer displacement from GRK2. AID 488847. P25098. inhibition of aptamer binding, % at 10 µM. 330,000 tested, 0.59% active;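 active = inhibition of aptamer binding above 40%, roughly 3 SD of noise, on plates passing a quality check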;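 also: median bead fluorescence of bound FAM aptamer so fluorescent compounds give negative values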
# Target sequence (P25098 whole entry, looked up): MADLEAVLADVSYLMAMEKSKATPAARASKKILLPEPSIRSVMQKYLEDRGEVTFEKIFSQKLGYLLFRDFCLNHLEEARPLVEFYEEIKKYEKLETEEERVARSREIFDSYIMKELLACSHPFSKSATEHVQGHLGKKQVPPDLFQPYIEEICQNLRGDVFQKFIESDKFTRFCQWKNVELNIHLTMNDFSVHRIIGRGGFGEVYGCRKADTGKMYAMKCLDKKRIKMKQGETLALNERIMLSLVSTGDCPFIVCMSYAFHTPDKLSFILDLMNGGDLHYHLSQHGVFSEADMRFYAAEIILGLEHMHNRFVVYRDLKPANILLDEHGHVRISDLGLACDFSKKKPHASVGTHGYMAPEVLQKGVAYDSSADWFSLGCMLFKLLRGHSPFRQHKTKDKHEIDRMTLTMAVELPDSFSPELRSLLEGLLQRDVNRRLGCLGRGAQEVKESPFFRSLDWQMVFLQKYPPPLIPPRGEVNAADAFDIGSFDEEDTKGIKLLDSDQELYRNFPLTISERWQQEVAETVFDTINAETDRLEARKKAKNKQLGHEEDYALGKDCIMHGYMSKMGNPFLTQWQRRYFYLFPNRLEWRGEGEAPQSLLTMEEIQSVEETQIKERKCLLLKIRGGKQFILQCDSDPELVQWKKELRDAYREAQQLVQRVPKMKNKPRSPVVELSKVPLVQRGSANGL
# GRK2 inh confirm = confirmation of human GRK2 inhibitors displacing RNA aptamer; shares compounds with GRK2 inh; 2,000 tested, 4% active; bead-bound GRK2, FAM-aptamer displacement, flow cytometry; AID 504451; aptamer displacement, % at 10 µM;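 active = aptamer displacement above 40%, near three times the noise of non-fluorescent compounds, on plates passing quality checks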;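 also: negative values mostly reflect intrinsic compound fluorescence rather than true enhancement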
# Aptamer quench 1 = fluorescent aptamer quenching in GRK2 counter-screen dose response; shares compounds with GRK2 inh; Fluorescent RNA aptamer beads, flow cytometry; hits give high values; fluorescence change (kMESF span), kMESF (concentration not given with the values); 110 tested, under 10 active;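 active = compounds whose bead fluorescence drops by more than 37 kMESF across the dose range, marking them as dye quenchers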
# Aptamer quench SP = quenches fluorescent RNA aptamer, GRK2 hit artifact. Carboxyfluorescein RNA aptamer on beads, flow cytometry quenching; hits give low values. AID 504580. fluorescence response (% of DMSO), % at 10 µM. 2,000 tested, under 10 active. shares compounds with GRK2 inh;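 active = compounds that quench the bead-bound fluorescent RNA probe, cutting fluorescence to under half of the solvent control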;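 also: counterscreen run without GRK2 so only probe quenching by compound is measured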
# GRK2 confirm 2 = confirmation of human GRK2 inhibitors binding RNA aptamer site; shares compounds with GRK2 inh; bead-bound GRK2, FAM-aptamer displacement, flow cytometry; inhibition of aptamer binding, % at 10 µM; 360 tested, under 10 active; AID 504782;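 active = inhibition of aptamer binding above 40%, about triple the noise seen with nonglowing compounds, on plates passing quality control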;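 also: negative values mostly come from compounds that fluoresce themselves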
# FAM quench SP = counter-screen for GRK2 binding hits: quenchers of fluorescent RNA aptamer; shares compounds with GRK2 inh; carboxyfluorescein RNA aptamer beads, flow cytometry quenching; hits give low values; fluorescence response vs DMSO, % at 10 µM; 360 tested, under 10 active; AID 588494;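 active = response vs DMSO under 50%, meaning signal dropped by over half, treated as fluorescence quencher; inconclusive = no clear call, values can overlap the other calls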;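 also: labelled aptamer on streptavidin beads without GRK2 as a quench counter-screen; 100% = bead fluorescence of DMSO wells and lower means quenching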
# Starred values were filed as active, the others as inactive; ? = inconclusive; nt = no result given. Unless noted, no rule for the calls is given here.
SMILES,eIF4H FP inh,PABP1 MLLE inh,PERK inhibitor,PABP polyA inh,GRK2 inh,GRK2 inh confirm,Aptamer quench SP,others
Cc1ccc(C)c(NC(=O)CSc2nc(=O)n(CCN3CCOCC3)c3c2CCCC3)c1,nt,-0.3,nt,nt,1.0,nt,nt,
CCC(=O)N1CCc2cc(S(=O)(=O)CCC(=O)NCc3cccs3)ccc21,-9.0,4.7,0.3,5.4,0.0,nt,nt,GRK2 confirm 2=11.5;FAM quench SP=99.0
CCC(C)(C)NC(=O)C(c1ccccc1)N(C(=O)c1csnn1)C1CC1 (stereo not drawn),-3.2,4.6,-0.1,11.1,60.0*,-0.6,99.2,
CCc1ccc(O)c(N=Cc2ccccc2O)c1,19.7,-15.5,1.1,31.4,0.0,nt,nt,
Cc1cc2cc(CN3C(=O)c4ccccc4C3=O)ccc2n1C,94.0,48.4*,-1.0,9.7,46.0*,33.9,95.3,
COC(=O)Cc1ccc(NC(=O)c2ccc3c(c2)C(=O)N(Cc2ccco2)C3=O)cc1,-0.5,-2.4,nt,0.5,2.0,nt,nt,
Clc1c2c(nc3ccccc13)CCC2,2.9,-3.9,nt,-6.7,1.0,nt,nt,GRK2 confirm 2=-7.6;FAM quench SP=126.0
CCC[N+]1(CC#CC(O)(c2ccccc2)C2CCCCC2)CCCCC1 (stereo not drawn),5.8,-12.8,1.8,12.0,0.0,nt,nt,
CCC(/C=C1\Sc2ccc(OC)cc2N1CC)=C\c1sc2ccc(OC)cc2[n+]1CCCS(=O)(=O)[O-],-6.3,10.4,0.0,3.9,91.0*,84.9*,107.6,Aptamer quench 1=1.7
CC(=O)N1c2ccc(S(=O)(=O)NCCC(=O)Nc3cccc(Cl)c3)cc2CC1C (stereo not drawn),3.4,1.7,nt,6.4,2.0,nt,nt,
Cn1cc(CC(=O)NCCN2CCOCC2)c2ccccc21,0.4,-2.8,0.6,10.0,0.0,nt,nt,
CC(C)c1ccc(N(C)C(=O)Cc2c(C(=O)O)n(C)c3ccccc23)cc1,-2.9,-11.8,nt,-2.0,0.0,nt,nt,
Cc1cc(C)c2c(N)c(C(=O)Nc3ccc(C)c(C)c3)sc2n1,-0.1,26.6,nt,4.7,2.0,nt,nt,
Cc1cccc(NC(=O)CNC(=O)CSc2nnc(C(F)(F)F)n2C)c1C,nt,-3.8,nt,nt,0.0,nt,nt,
CCc1ccccc1NC(=O)CCS(=O)(=O)c1ccc2c(c1)CCCN2C(C)=O,16.5,8.0,nt,20.8,61.0*,1.1,99.9,GRK2 confirm 2=17.2;FAM quench SP=100.0
Cc1nnc(SCC(=O)NC(=O)Nc2ccc3c(c2)OCCO3)n1N,-0.3,2.2,1.2,11.4,46.0*,0.5,99.6,
COc1ccc(S(=O)(=O)CCC(=O)Nc2cc(C)ccc2OC)cc1,-8.4,-18.4,0.7,?,0.0,nt,nt,GRK2 confirm 2=-28.5;FAM quench SP=104.0
COc1ccc(C2C(C#N)=C(N)Oc3cc(C)n(Cc4ccco4)c(=O)c32)cc1 (stereo not drawn),41.0,-47.5,2.8,44.6,1.0,nt,nt,
CCC1CCCCN1Cc1nc2c(c(=O)n(C)c(=O)n2C)n1CCCc1ccccc1 (stereo not drawn),-2.9,1.7,nt,1.6,2.0,-1.5,103.7,
Cc1ccnc(NC(=O)CCC(=O)N(CC(=O)NC(C)(C)C)c2ccc3c(c2)OCO3)c1,2.0,5.9,nt,21.2,0.0,nt,nt,
OC(COc1ccccc1)CN1CCCCC1 (stereo not drawn),nt,-4.4,nt,nt,nt,nt,nt,
Cc1cc2cc(CNC(=O)c3ccc4c(c3)OCO4)ccc2n1C,61.2*,56.1*,0.2,63.9*,22.0,4.5,94.3,
Cc1ccc(S(=O)(=O)N2CCC(C(N)=O)CC2)c(C)c1C,4.9,7.9,-1.0,0.2,2.0,nt,nt,
CC(C)Cc1cc(C(=O)Nc2ccc3c(c2)OCO3)no1,-2.3,1.7,2.4,6.4,74.0*,-17.5,94.4,
CN(C)CC(O)COC(c1ccccc1)c1ccccc1 (stereo not drawn),4.9,2.1,0.3,-6.5,0.0,nt,nt,
SMILES,eIF4H FP inh,PABP1 MLLE inh,PERK inhibitor,PABP polyA inh,GRK2 inh,GRK2 inh confirm,Aptamer quench SP,others
Cc1cccc(NC(=O)COC(=O)c2ccc(S(=O)(=O)N3CCCCCC3)cc2)c1,nt,3.7,nt,nt,nt,-2.2,99.1,
CN(C(=O)COC(=O)c1cccnc1Nc1ccccc1F)C1CCS(=O)(=O)C1 (stereo not drawn),7.9,-15.0,0.4,0.9,1.0,nt,nt,
Cc1cnc(NC(=O)Cc2c[nH]c3ccccc23)s1,9.8,-5.7,-0.3,-1.5,51.0*,-0.6,99.2,
CN(C(=O)Cc1c(C(=O)O)n(C)c2ccccc12)c1ccc(Cl)cc1,-8.0,10.0,nt,-2.5,9.0,0.0,97.5,
O=C(c1cccc(F)c1)N1CCN(c2cccc(C(F)(F)F)c2)CC1,-0.8,-1.4,0.7,10.5,60.0*,0.7,94.3,
O=C(CSc1nc2ccccc2[nH]1)Nc1nc(-c2cccc(Br)c2)cs1,-1.3,0.8,0.5,-1.7,75.0*,nt,nt,GRK2 confirm 2=-10.1;FAM quench SP=100.0
COc1ccc(NC(=O)c2ccc(-c3ccc(-c4noc(C)n4)cc3C)cc2)cc1N1CCN(C)CC1,nt,-10.5,nt,nt,6.0,-11.4,97.1,
COc1ccc(CC(=O)Nc2cc(S(=O)(=O)N3CCCCC3)ccc2OC(C)C)cc1OC,nt,-5.5,nt,nt,nt,nt,nt,
Cc1ccc(C)c(OCCC(=O)NNC(=O)c2cc(C)oc2C)c1,nt,6.2,nt,nt,2.0,nt,nt,
Cc1ccc(CCSCC(=O)O)cn1,-11.2,6.4,1.1,14.6,74.0*,3.0,100.0,
COc1cc(OC)cc(C(=O)NCc2ccc3c(c2)cc(C)n3C)c1,69.3,78.0,0.5,-2.0,82.0*,3.1,98.0,
CCOc1ccccc1NC(=O)CCS(=O)(=O)c1ccc2c(c1)CCN2C(C)=O,-0.9,10.1,nt,2.4,6.0,nt,nt,GRK2 confirm 2=-8.3;FAM quench SP=101.0
COc1ccc(N(C(=O)c2ccco2)C(C(=O)NC2CCCC2)c2ccncc2)cc1 (stereo not drawn),-3.1,-7.7,nt,5.9,83.0*,0.1,99.1,
CCOCCc1nnc(NC(=O)C2CC(=O)N(c3ccc(OCC)cc3)C2)s1 (stereo not drawn),4.6,-2.5,nt,6.4,93.0*,0.2,95.7,
NCCCC[C@@H]1NC(=O)c2cc([N+](=O)[O-])cc(I)c2SC[C@@H](C(N)=O)NC(=O)[C@H](Cc2ccc(O)cc2)NC1=O,-4.0,-2.4,0.2,-1.9,69.0*,-39.1,103.6,
Cc1ccccc1N=Cc1cccc(O)c1O,?,-1.8,0.5,1.5,6.0,nt,nt,
CCC1CC(C(=O)Nc2ccccc2)C(=O)O1 (stereo not drawn),nt,2.1,nt,nt,69.0*,0.1,100.6,
CCCN(C(=O)c1cn(C)c(=O)c2ccccc12)c1ccccc1C,-2.4,15.6,nt,-6.5,0.0,-2.6,95.6,
CCCOC(=O)CCCN1C(=O)/C(=C2\SC(=S)N(CCCC(=O)OCCC)C2=O)SC1=S,-19.0,28.9,3.4*,-2.3,60.0*,36.3,100.3,
CC1=C(C(=O)Nc2cc(C(=O)N(C)Cc3ccccc3)ccc2C)SCCO1,-4.9,11.0,nt,10.6,2.0,0.9,101.5,
